# From PubChem BioAssay (EPA / NIEHS)
# Records with an inconclusive call do not appear. Calls of active or inactive are those of the source. The calls were made as follows, unless noted: active = hit-call score of the fitted dose curve at least 0.9, where 1 is the maximum; inactive = score below 0.9.
# Legend:
# [1] = ATG_TAL_CIS: Attagene CIS-FACTORIAL HepG2 Assay for human TAL Basal Promoter (AID 2282966); conditions: HepG2 Attagene cis-factorial TAL promoter reporter; actives raise or lower the signal;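 also: background control endpoint measuring basal TAL promoter reporter mRNA not a specific factor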
# Summary of the method: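 Endogenous transcription-factor activity is sensed in HepG2 cells through transfected cis-promoter reporter constructs. After 24 h dosing, reporter transcripts are quantified by RT-PCR and capillary electrophoresis. Gain or loss of signal is fitted relative to DMSO.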
# [2] = ATG_TGFb_CIS: Attagene CIS-FACTORIAL HepG2 Assay for human Transforming Growth Factor (TGF) (AID 2282967); conditions: HepG2 Attagene CIS TGFb reporter, mRNA transcription; actives raise or lower the signal
# Summary of the method: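 Transient MRTU transfection of HepG2 (FuGene 6). Dose 24 h. TriZol RNA, oligo(dT) RT, PCR, 6-FAM primer extension, HpaI cut, CE. Bidirectional fit, DMSO = baseline.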
# [3] = ATG_VDRE_CIS: Attagene CIS-FACTORIAL HepG2 Assay for human Vitamin D Receptor Element (VDRE) (AID 2282968); conditions: HepG2 VDRE cis-reporter transcription, actives raise or lower the signal
# Summary of the method: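 Compounds were applied for 24 h to HepG2 cells transfected with promoter-regulated reporter units. Total RNA was reverse-transcribed, and reporter amplicons were fluorescently labelled and sized by capillary electrophoresis.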
# [4] = biological target: Estrogen receptor (Homo sapiens) (UniProt P03372); assay: ATG_ERa_TRANS: Attagene TRANS-FACTORIAL HepG2 Assay for human Estrogen Receptor alpha (ERa) (AID 2282970; active = hit-call score of the fitted dose curve at least 0.9, where 1 is the maximum); conditions: HepG2 Attagene TRANS ERa GAL4 reporter, mRNA
# Chain of Estrogen receptor (Homo sapiens) (P03372 whole entry, looked up, the tested form may be a part): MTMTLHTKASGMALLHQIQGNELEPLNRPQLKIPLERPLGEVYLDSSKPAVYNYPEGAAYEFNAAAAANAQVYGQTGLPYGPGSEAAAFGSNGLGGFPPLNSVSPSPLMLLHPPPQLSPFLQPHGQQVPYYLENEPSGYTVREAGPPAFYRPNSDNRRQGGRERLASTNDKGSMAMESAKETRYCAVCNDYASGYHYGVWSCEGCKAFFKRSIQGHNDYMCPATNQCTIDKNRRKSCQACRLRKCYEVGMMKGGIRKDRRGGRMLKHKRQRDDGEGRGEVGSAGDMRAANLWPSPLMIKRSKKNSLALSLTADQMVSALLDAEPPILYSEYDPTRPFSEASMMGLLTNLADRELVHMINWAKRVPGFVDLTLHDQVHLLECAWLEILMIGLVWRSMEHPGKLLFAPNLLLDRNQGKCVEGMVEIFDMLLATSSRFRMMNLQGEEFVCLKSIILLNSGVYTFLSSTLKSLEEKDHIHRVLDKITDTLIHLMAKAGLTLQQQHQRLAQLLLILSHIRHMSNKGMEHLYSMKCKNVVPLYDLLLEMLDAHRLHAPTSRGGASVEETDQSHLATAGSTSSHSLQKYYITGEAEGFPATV
# Summary of the method: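 Transfected HepG2 cells carrying GAL4-UAS-driven reporter units were dosed for 24 hours. Total RNA was reverse-transcribed, reporter sequences PCR-amplified, FAM-labelled, HpaI-digested and resolved by capillary electrophoresis. Increases over DMSO control defined activity.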
# [5] = biological target: X-box-binding protein 1 (Homo sapiens) (UniProt P17861); assay: ATG_Xbp1_CIS: Attagene CIS-FACTORIAL HepG2 Assay for human X-box Binding Protein 1 (XBP1) (AID 2282972); conditions: HepG2 XBP1 cis-element reporter, Attagene multiplex; actives raise or lower the signal
# Chain of X-box-binding protein 1 (Homo sapiens) (P17861 whole entry, looked up): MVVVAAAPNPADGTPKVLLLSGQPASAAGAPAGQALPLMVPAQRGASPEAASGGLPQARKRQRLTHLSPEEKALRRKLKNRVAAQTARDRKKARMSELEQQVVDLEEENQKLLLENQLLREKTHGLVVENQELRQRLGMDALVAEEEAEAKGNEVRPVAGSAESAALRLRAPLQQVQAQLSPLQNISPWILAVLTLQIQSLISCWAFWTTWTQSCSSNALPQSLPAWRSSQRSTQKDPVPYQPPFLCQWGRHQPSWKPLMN
# Summary of the method: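 Multiplexed cis-reporter readout in transfected HepG2 liver cells. Exposure lasted 24 hours. Activity in either direction was fitted against DMSO as negative control and baseline.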
# [6] = biological target: Nuclear receptor subfamily 1 group I member 3 (Homo sapiens) (UniProt Q14994); assay: ATG_CAR_TRANS: Attagene TRANS-FACTORIAL HepG2 Assay for human Constitutive Androstane Receptor (CAR) (AID 2282969; active = hit-call score of the fitted dose curve at least 0.9, where 1 is the maximum;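 also: activators raise reporter mRNA above DMSO so AC50 marks induction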); conditions: HepG2 Attagene TRANS-FACTORIAL CAR reporter
# Chain of Nuclear receptor subfamily 1 group I member 3 (Homo sapiens) (Q14994 whole entry, looked up, the tested form may be a part): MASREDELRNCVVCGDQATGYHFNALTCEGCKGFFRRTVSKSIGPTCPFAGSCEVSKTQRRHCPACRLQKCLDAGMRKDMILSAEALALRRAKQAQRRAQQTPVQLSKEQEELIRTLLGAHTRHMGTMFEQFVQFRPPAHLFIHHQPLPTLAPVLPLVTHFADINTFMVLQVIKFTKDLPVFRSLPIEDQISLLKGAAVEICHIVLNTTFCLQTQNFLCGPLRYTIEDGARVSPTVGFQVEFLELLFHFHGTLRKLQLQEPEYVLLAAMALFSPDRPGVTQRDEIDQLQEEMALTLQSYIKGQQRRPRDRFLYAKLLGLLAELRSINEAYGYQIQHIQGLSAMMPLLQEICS
# Summary of the method: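 Transiently transfected HepG2, multiplex TRANS reporters (CAR-Gal4 chimera driving GAL4-UAS reporter). 24 h dosing. Readout: reporter transcript by RT-PCR + capillary electrophoresis, fluorescence intensity; positive direction vs DMSO.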
# [7] = ATG_GAL4_TRANS: Attagene TRANS-FACTORIAL HepG2 Assay for GAL4 (Internal Marker) (AID 2282976; active = hit-call score of the fitted dose curve at least 0.9, where 1 is the maximum); conditions: HepG2 Attagene TRANS GAL4 internal marker reporter
# Summary of the method: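 Fluorescence from capillary electrophoresis of labelled RT-PCR products quantifies reporter mRNA induction after 24 h dosing of HepG2 cells carrying transfected GAL4-UAS reporter transcription units. Vehicle DMSO serves as baseline.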
# [8] = biological target: Steroid hormone receptor ERR1 (Homo sapiens) (UniProt P11474); assay: ATG_ERRa_TRANS: Attagene TRANS-FACTORIAL HepG2 Assay for human Estrogen-Related Receptor alpha (ERRa) (AID 2282971; active = hit-call score of the fitted dose curve at least 0.9, where 1 is the maximum); conditions: HepG2 Attagene TRANS reporter, ERRa transactivation
# Chain of Steroid hormone receptor ERR1 (Homo sapiens) (P11474 whole entry, looked up, the tested form may be a part): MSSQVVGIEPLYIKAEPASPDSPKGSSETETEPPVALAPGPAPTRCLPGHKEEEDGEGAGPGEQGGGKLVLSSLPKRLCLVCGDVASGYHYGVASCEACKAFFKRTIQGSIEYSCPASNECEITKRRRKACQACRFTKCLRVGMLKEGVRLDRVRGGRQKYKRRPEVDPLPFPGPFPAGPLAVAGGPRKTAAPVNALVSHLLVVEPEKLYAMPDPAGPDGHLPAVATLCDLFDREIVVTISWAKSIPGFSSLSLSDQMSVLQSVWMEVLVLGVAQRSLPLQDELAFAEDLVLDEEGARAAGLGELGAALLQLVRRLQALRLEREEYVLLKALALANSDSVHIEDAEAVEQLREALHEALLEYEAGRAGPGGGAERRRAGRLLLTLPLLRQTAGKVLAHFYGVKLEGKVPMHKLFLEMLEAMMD
# Summary of the method: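 HepG2 cells were transiently transfected with multiple GAL4-UAS reporter units, then dosed with compound for 24 h. Total RNA was reverse-transcribed, reporter cDNA PCR-amplified and fluorescently labelled, and fragments resolved by capillary electrophoresis; induction was compared with DMSO.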
# [9] = biological target: Estrogen-related receptor gamma (Homo sapiens) (UniProt P62508); assay: ATG_ERRg_TRANS: Attagene TRANS-FACTORIAL HepG2 Assay for human Estrogen-Related Receptor gamma (ERRg) (AID 2282977; active = hit-call score of the fitted dose curve at least 0.9, where 1 is the maximum;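 also: hits increase reporter signal over DMSO so potencies reflect activators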); conditions: HepG2 Attagene TRANS reporter, ERRg transactivation
# Chain of Estrogen-related receptor gamma (Homo sapiens) (P62508 whole entry, looked up, the tested form may be a part): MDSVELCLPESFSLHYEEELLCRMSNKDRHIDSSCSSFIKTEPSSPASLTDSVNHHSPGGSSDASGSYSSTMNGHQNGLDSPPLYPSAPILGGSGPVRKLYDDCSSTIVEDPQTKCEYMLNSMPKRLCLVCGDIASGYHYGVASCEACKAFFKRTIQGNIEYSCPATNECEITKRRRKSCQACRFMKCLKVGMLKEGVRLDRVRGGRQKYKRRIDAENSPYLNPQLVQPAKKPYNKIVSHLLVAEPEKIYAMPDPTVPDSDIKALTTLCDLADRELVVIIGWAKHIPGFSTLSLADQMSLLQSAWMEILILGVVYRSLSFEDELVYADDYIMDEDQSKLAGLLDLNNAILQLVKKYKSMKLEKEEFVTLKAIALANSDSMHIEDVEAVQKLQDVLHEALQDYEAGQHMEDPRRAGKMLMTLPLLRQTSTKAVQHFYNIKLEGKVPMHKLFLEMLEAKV
# Summary of the method: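 Induction of reporter transcripts through a chimeric NR-Gal4 protein is quantified in transfected human HepG2 liver cells after 24 h chemical exposure, using RT-PCR with capillary electrophoresis detection and DMSO as baseline.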
# [10] = ATG_M_19_TRANS: Attagene TRANS-FACTORIAL HepG2 Assay for M19 Transcription Factor (Internal Marker) (AID 2282974; active = hit-call score of the fitted dose curve at least 0.9, where 1 is the maximum); conditions: HepG2 Attagene TRANS-FACTORIAL M19 internal marker reporter
# Summary of the method: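 Background-control readout: after 24 h chemical exposure of transfected HepG2 carrying GAL4-driven reporter units, RNA was reverse-transcribed, amplified, fluorescently labeled and sized by capillary electrophoresis; gain-of-signal fit against DMSO.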
compound,measurement,setting,value
Cc1ccc2n[nH]nc2c1,outcome,[1],inactive
same,outcome,[2],inactive
same,outcome,[3],inactive
same,outcome,[4],inactive
same,outcome,[5],inactive
CNCCCC12CCC(c3ccccc31)c1ccccc12,outcome,[1],inactive
same,outcome,[2],inactive
same,AC50,[3],15 µM (active)
same,outcome,[4],inactive
same,AC50,[5],14.9 µM (active)
NC(=O)NC1NC(=O)NC1=O (stereo not given),outcome,[1],inactive
same,outcome,[2],inactive
same,outcome,[3],inactive
same,outcome,[6],inactive
same,outcome,[5],inactive
same,outcome,[7],inactive
CCCCC/C=C/C=C/C=O,outcome,[1],inactive
same,outcome,[2],inactive
same,outcome,[3],inactive
same,outcome,[6],inactive
same,outcome,[5],inactive
same,outcome,[7],inactive
CC(C)(N)CO,outcome,[1],inactive
same,outcome,[2],inactive
same,outcome,[3],inactive
same,outcome,[4],inactive
same,outcome,[8],inactive
same,outcome,[5],inactive
same,outcome,[9],inactive
NCCOCCO,outcome,[1],inactive
same,outcome,[2],inactive
same,outcome,[3],inactive
same,outcome,[4],inactive
same,outcome,[8],inactive
same,outcome,[5],inactive
same,outcome,[10],inactive
same,outcome,[9],inactive
C#C[C@]1(O)CC[C@H]2[C@@H]3CCC4=Cc5oncc5C[C@]4(C)[C@H]3CC[C@@]21C,outcome,[1],inactive
same,outcome,[2],inactive
same,AC50,[3],4.54 µM (active)
same,AC50,[4],0.412 µM (active)
same,AC50,[5],42.1 µM (active)
CC(=O)Nc1ccccc1O,outcome,[1],inactive
same,outcome,[2],inactive
same,outcome,[3],inactive
same,outcome,[6],inactive
same,outcome,[5],inactive
same,outcome,[7],inactive
CC(c1cc2ccccc2s1)N(O)C(N)=O (stereo not given),outcome,[1],inactive
same,outcome,[2],inactive
same,outcome,[3],inactive
same,outcome,[4],inactive
same,outcome,[5],inactive
same,outcome,[10],inactive
CCCCCCOC(=O)CC,outcome,[1],inactive
same,outcome,[2],inactive
same,outcome,[3],inactive
same,outcome,[4],inactive
same,outcome,[8],inactive
same,outcome,[5],inactive
same,outcome,[10],inactive
Nc1cc(Cl)c(O)c(Cl)c1,outcome,[1],inactive
same,outcome,[2],inactive
same,AC50,[3],70.7 µM (active)
same,outcome,[4],inactive
same,outcome,[8],inactive
same,outcome,[5],inactive
same,outcome,[10],inactive
same,outcome,[9],inactive
NC(N)=NC(=O)c1nc(Cl)c(N)nc1N,outcome,[1],inactive
same,outcome,[2],inactive
same,outcome,[3],inactive
same,outcome,[4],inactive
same,outcome,[5],inactive
CC(C)=CCO,outcome,[1],inactive
same,outcome,[2],inactive
same,outcome,[3],inactive
same,outcome,[4],inactive
same,outcome,[8],inactive
same,outcome,[5],inactive
same,outcome,[10],inactive
same,outcome,[7],inactive
CC(CCO)CCc1ccccc1 (stereo not given),outcome,[1],inactive
same,outcome,[2],inactive
same,outcome,[3],inactive
same,AC50,[4],25.2 µM (active)
same,outcome,[5],inactive
same,outcome,[10],inactive
CCCc1ccccc1O,outcome,[1],inactive
same,outcome,[2],inactive
same,outcome,[3],inactive
same,outcome,[6],inactive
same,outcome,[5],inactive
same,outcome,[7],inactive
C=COCCOCCOCCOC=C,outcome,[1],inactive
same,outcome,[2],inactive
same,outcome,[3],inactive
same,outcome,[6],inactive
same,outcome,[5],inactive
same,outcome,[7],inactive
O=C(COc1ccc(Cl)cc1)N1CCN(Cc2ccc3c(c2)OCO3)CC1,outcome,[1],inactive
same,outcome,[2],inactive
same,outcome,[3],inactive
same,outcome,[4],inactive
same,outcome,[8],inactive
same,outcome,[5],inactive
same,outcome,[10],inactive
same,outcome,[7],inactive
same,outcome,[9],inactive
CN(C)CCOCCN(C)C,outcome,[1],inactive
same,outcome,[2],inactive
same,outcome,[3],inactive
same,outcome,[6],inactive
same,outcome,[5],inactive
same,outcome,[10],inactive
same,outcome,[9],inactive
O=S(=O)(O)c1ccc(O)c2ncccc12,outcome,[1],inactive
same,outcome,[2],inactive
same,outcome,[3],inactive
same,outcome,[4],inactive
same,outcome,[5],inactive
CCCCCCCCCC=O,outcome,[1],inactive
same,outcome,[2],inactive
same,outcome,[3],inactive
same,outcome,[4],inactive
same,outcome,[5],inactive
c1ccc(CCCc2ccccn2)cc1,outcome,[1],inactive
same,AC50,[2],148 µM (active)
same,AC50,[3],42.9 µM (active)
same,outcome,[4],inactive
same,outcome,[8],inactive
same,outcome,[5],inactive
same,outcome,[9],inactive
C=C(C)C(=O)OCc1ccccc1,outcome,[1],inactive
same,outcome,[2],inactive
same,outcome,[3],inactive
same,outcome,[4],inactive
same,outcome,[8],inactive
same,outcome,[5],inactive
same,outcome,[10],inactive
O=C(O)C[C@H](O)C[C@H](O)/C=C/c1c(C2CC2)nc2ccccc2c1-c1ccc(F)cc1,outcome,[1],inactive
same,outcome,[2],inactive
same,outcome,[3],inactive
same,outcome,[4],inactive
same,outcome,[8],inactive
same,outcome,[5],inactive
same,outcome,[7],inactive
CCCC(C)C=O (stereo not given),outcome,[1],inactive
same,outcome,[2],inactive
same,outcome,[3],inactive
same,outcome,[6],inactive
same,outcome,[5],inactive
same,outcome,[10],inactive
same,outcome,[9],inactive
CC(=O)OCc1ccc2c(c1)OCO2,outcome,[1],inactive
same,outcome,[2],inactive
same,outcome,[3],inactive
same,outcome,[6],inactive
same,outcome,[5],inactive
same,outcome,[7],inactive
CCCCCCCCCCCCCCCC(=O)O,outcome,[1],inactive
same,outcome,[2],inactive
same,outcome,[3],inactive
same,outcome,[6],inactive
same,outcome,[5],inactive
same,outcome,[7],inactive
CCN(CC)CCOC(=O)c1ccc(N)cc1,outcome,[1],inactive
same,outcome,[2],inactive
same,outcome,[3],inactive
same,outcome,[8],inactive
same,outcome,[5],inactive
same,outcome,[10],inactive
same,outcome,[7],inactive
same,outcome,[9],inactive
CO[Si](C)(OC)c1ccccc1,outcome,[1],inactive
same,outcome,[2],inactive
same,AC50,[3],7.98 µM (active)
same,outcome,[4],inactive
same,outcome,[5],inactive
same,outcome,[10],inactive
O=C(OCc1ccccc1)C(=O)OCc1ccccc1,outcome,[1],inactive
same,outcome,[2],inactive
same,outcome,[3],inactive
same,outcome,[4],inactive
same,outcome,[5],inactive
same,outcome,[7],inactive
O=C(O)CCCCCCCCCCC(=O)O,outcome,[1],inactive
same,outcome,[2],inactive
same,outcome,[3],inactive
same,outcome,[4],inactive
same,outcome,[5],inactive
same,outcome,[10],inactive
Nc1cc(N)cc(C(=O)O)c1,outcome,[1],inactive
same,outcome,[2],inactive
same,outcome,[3],inactive
same,outcome,[4],inactive
same,outcome,[5],inactive
same,outcome,[10],inactive
same,outcome,[7],inactive
C=C(C)[C@@H]1CCC2=CC(=O)C[C@@H](C)[C@]2(C)C1,outcome,[1],inactive
same,AC50,[2],152 µM (active)
same,outcome,[3],inactive
same,outcome,[4],inactive
same,outcome,[5],inactive
same,outcome,[10],inactive
